The structures appear in SMILES notation. Records with an inconclusive call do not appear. The source made the active and inactive calls. Unless noted, calls come from the whole dose curve; as a rule, active = well fitted curve in the direction sought with a large enough effect; inconclusive = small, poorly fitted or top-dose-only effect, or another doubt; inactive = no such curve, though single readings can be large; an effect the other way counts as inactive or inconclusive. *1 amine or outer side, *2 acyl side, *3 side chain or, on linkers, in order; H or OH if unused. Where a SMILES comes first, the peptide text is derived from it. Side-chain parts run from the residue outwards. [ ]: non-standard residue; d: D form. The star is where a group is joined. Ethylenediamine = C(CN[*:2])N[*:1]; Hyp = O=C(O)[C@@H]1C[C@@H](O)CN1; Phg = N[C@H](C(=O)O)c1ccccc1; CO = O=C([*:1])[*:2]; Bn = c1ccc(C*)cc1

Here are results for eleven molecules from PubChem BioAssay (NCATS).

Test [1] deals with Glutathione peroxidase 1 (Homo sapiens) (UniProt P07203). As to the kind of experiment: Primary qHTS Assay for Inhibitors of Recombinant Selenoprotein Glutathione Peroxidase 1 (GPX1) (AID 1845191). Note: nearly all actives have a fitted effect of over 65% in size. The essentials:
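10 nM GPX1 + cpd, 30 min RT; start w/ 1 mM GSH, 0.5 mM cumene hydroperoxide, 0.5 mM NADPH, 100 nM GR, 0.01% BSA; buffer 50 mM Tris-HCl pH 7.5, 2 mM EDTA, 150 mM NaCl; Fl 340/450, 0 & 15 min.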
In general terms: qHTS replaces the single test concentration by a dilution series.

The target in test [2] is Phospholipid hydroperoxide glutathione peroxidase GPX4 (Homo sapiens) (UniProt P36969). As to the kind of experiment: Primary qHTS Assay for Inhibitors of Recombinant Selenoprotein Glutathione Peroxidase 4 (GPX4) (AID 1845192). Note: nearly all actives have a fitted effect of over 65% in size. The essentials:
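NADPH consumption, followed by fluorescence at 340/450 nm between 0 and 15 min, reports GPX4 activity via coupled glutathione reductase (100 nM). Enzyme 200 nM was pre-exposed to compound 30 min; 0.5 mM cumene hydroperoxide and 1 mM GSH served as substrates.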

Test [3] in a line: Cell Viability - SK-N-SH (AID 435; calls by dose curve;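 note: potency is the fitted concentration of half-maximal effect; compound exposure lasted 40 h at 37 °C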). Conditions: SK-N-SH neuroblastoma cell viability qHTS. The method in brief: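 Human neuroblastoma line, 40 h exposure at 37 °C, ATP quantified via luciferase luminescence; DMSO and 100 uM tamoxifen define 0 and 100% inhibition for AC50 fitting.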
Test [4] in a line: Cell Viability - N2a (AID 540).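 Note: plate controls were DMSO alone for no effect and tamoxifen control for full effect; nearly all actives have a fitted effect of over 45% in size.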 Conditions: N2a mouse neuroblastoma cell viability; activity change, negative = cytotoxicity: at 92.2 µM (top of the series). The essentials: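 Mouse neuroblastoma N2a cells, 1500/well, exposed to compounds 40 h at 37 °C in complete medium. Viability measured as cellular ATP by CellTiter-Glo luminescence; AC50 from Hill fits of concentration-response.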

A short description of test [5]: Cell Viability - NIH 3T3 (AID 541).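 Note: plate controls were DMSO alone for no effect and tamoxifen positive control for full effect; nearly all actives have a fitted effect of over 25% in size.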 As to conditions: NIH 3T3 cell viability, qHTS; activity change, negative = cytotoxicity: at 92.2 µM (top of the series). The essentials: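 Mouse NIH 3T3 fibroblasts, 1000 cells/well, rested 5 hr at 37 °C, then exposed to compound for 40 hr at 37 °C in complete medium. Viability read as intracellular ATP by CellTiter-Glo luminescence; AC50 from Hill-equation fits of concentration-response data.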

Test [6] in a line: Cell Viability - HUV-EC-C (AID 542). Note: % is set by controls: 0 for no effect and ±100 for the full control effect; nearly all actives have a fitted effect of over 35% in size. The method in brief: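 HUV-EC-C human vascular endothelial cells, 1000/well, exposed to compound for 40 hr at 37 °C in complete medium. Intracellular ATP was read by CellTiter-Glo luminescence. AC50 came from Hill-equation fits of concentration-response data.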
Test [7] is described as follows: Cell Viability - SH-SY5Y (AID 544).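 Note: 0% = DMSO alone and -100% = 100 µM tamoxifen; nearly all actives have a fitted effect of over 55% in size.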 The method in brief: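 SH-SY5Y human neuroblastoma cells (1500/well) incubated 5 h, then compound-treated 40 h at 37 °C in complete medium. Viability read as intracellular ATP by CellTiter-Glo luminescence after 20 min; AC50 from Hill-equation fits of qHTS concentration-response.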
The nature of test [8]: Cell Viability - Renal Proximal Tubule (AID 545).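 Note: 0% = DMSO only and -100% = 100 µM tamoxifen; nearly all actives have a fitted effect of over 40% in size.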 As to conditions: renal proximal tubule cells viability, primary cells of rat origin; at 91.7 µM (top of the series). The method in brief: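 In this qHTS format, normal rat kidney-derived proximal tubule cells in complete culture medium receive compound titrations, then sit 40 hours at 37 °C before luciferase-based ATP quantitation; potency is reported as AC50 from concentration-response curves.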

Test [9] in a line: Cell Viability - Mesenchymal (AID 546).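 Note: cells exposed to compound for 40 hours before reading; 0% = DMSO only and -100% = 100 µM tamoxifen.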 Conditions: mesenchymal cells viability, qHTS; activity change, negative = cytotoxicity: at 91.7 µM (top of the series). The essentials:
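AC50 values reflect the drop in intracellular ATP in a human kidney mesenchymal line derived from normal glomeruli. Treatment lasts 40 hr at 37 °C in complete medium, and the signal comes from CellTiter-Glo luminescence.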

Test [10] can be described thus: qHTS Assay for Identification of Small Molecule Inducers of Hypoxia Response (AID 2120; active = well fitted curve in the direction sought with a large enough effect in the signal ratio, with a control signal flat, not every such curve was filed as active; the % refers to the signal ratio; note: 0% is about no effect). The method in brief: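 HRE-bla ME-180 cells in Opti-MEM with 0.5% dialyzed FBS, pre-plated 4-5 h, then compound titration for 17 h at 37 degrees Celsius. CCF4 loaded 2.5 h at room temperature; 460/530 nm ratio gave %Activity and AC50 for induction.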
Test [11] in a line: qHTS assay for small molecule agonists of retinoid X receptor alpha signaling (AID 588544; calls by dose curve). As to conditions: HEK293T RXRa-UAS-bla, beta-lactamase reporter, 18 h; 530 nm emission.
Test [12] deals with Retinoic acid receptor RXR-alpha (Homo sapiens) (UniProt P19793). The test is described as above.
A short description of test [13]: qHTS assay for small molecule antagonists of retinoid X receptor alpha signaling (AID 588546; active = well fitted inhibition curve with a large enough effect in the signal ratio, with a control signal flat, not every such curve was filed as active; the % refers to the signal ratio;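 note: cells stimulated with 9-cis-retinoic acid as agonist; % is set by controls: 0 for no effect and ±100 for the full control effect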). As to conditions: HEK293T RXRa-UAS-bla, beta-lactamase ratio, antagonist mode; measured here: W530 green channel, cytotoxicity proxy. The method in brief: (§1)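 Beta-lactamase reporter inhibition, read as CCF4 fluorescence ratio (ex 405, em 460/530 nm) after 2 h at RT. HEK293T UAS-bla cells, 2500/well, were stimulated with 9-cis-RA at 500 or 100 nM final alongside test compound for 18 h at 37 C.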

For test [14], the target named is Retinoic acid receptor RXR-alpha (Homo sapiens) (UniProt P19793). The description is as above. As to conditions: HEK293T RXRa-UAS-bla, beta-lactamase ratio, antagonist mode. The essentials: as §1
In test [15] the target is Peroxisome proliferator-activated receptor alpha (Homo sapiens) (UniProt Q07869). In words: qHTS assay for small molecule agonists of the peroxisome proliferator-activated receptor alpha (PPARalpha) signaling pathway (AID 651778). Note: % of control where 0% means no effect. Conditions: PathHunter PPARalpha complementation, chemiluminescence, 6 h; max response: stronger effect = higher value. The essentials: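 Chemiluminescence from complemented enzyme reported PPARalpha activation in cells after 6 hr of compound treatment at 37 C. The detection reagent was incubated for 60 min at room temperature, and compounds were scored as agonists.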

The nature of test [16]: qHTS assay for small molecule agonists of the antioxidant response element (ARE) signaling pathway measured by Nrf2-dependant transcriptional activity (AID 720636; active = well fitted curve in the direction sought with a large enough effect in the repeat runs; an effect the other way counts as inactive or inconclusive; note: % of control where 0% means no effect). The essentials: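 Quantitative HTS format in HepG2 cells stably expressing an ARE-luciferase reporter; 16 hr compound treatment at 37 C, luciferase signal detected with ONE-Glo.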
Test [17] in a line: qHTS assay for small molecule agonists of the antioxidant response element (ARE) signaling pathway measured by Nrf2-dependant transcriptional activity - cell viability counter screen (AID 720653; active = well fitted curve in the direction sought with a large enough effect in the repeat runs; an effect the other way counts as inactive or inconclusive; note: % is set by controls: 0 for no effect and ±100 for the full control effect). As to conditions: ARE-bla HepG2 viability, CellTiter-Glo ATP luminescence, 16 h; max response: stronger effect = lower value. The essentials:
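Cytotoxicity counter screen: intracellular ATP quantified by CellTiter-Glo luminescence in the same ARE-bla HepG2 plates, after 16 h compound exposure and a 2 h beta-lactamase substrate step.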

Test [18] is described as follows: qHTS assay for cell viability of HEK293 cells (AID 743288). Note: % is set by controls: 0 for no effect and ±100 for the full control effect; nearly all actives have a fitted effect of over 50% in size. Conditions: ATP luminescence (CellTiter-Glo), 18 h; max response: stronger effect = lower value. The method in brief: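 Luminescent ATP quantitation served as the viability read-out. Cells (parental HEK293, 2,000/well) received compounds after at least 5 h at 37 C and were exposed for 18 h before a 30 min room-temperature reagent step.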

A short description of test [19]: qHTS assay for cell viability of the p53RE-bla HCT-116 cell line (AID 743292). Note: % is set by controls: 0 for no effect and ±100 for the full control effect; nearly all actives have a fitted effect of over 55% in size. The essentials: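 Viability of compound-treated p53RE-bla HCT-116 cells is taken from ATP-dependent luciferase luminescence. Treatment lasts 16 h at 37 C after a 5 h settling period; detection follows 30 min at room temperature.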
A short description of test [20]: qHTS drug screen for cell cycle checkpoint inhibitors in PARPi-resistant BRCA-mutant ovarian cancer cell lines. (AID 1963452; calls by dose curve; note: potency is the fitted concentration of half-maximal effect). Conditions: PEO1/OlaR viability, CellTiter-Glo luminescence, 96 h; for Z-AUC: stronger effect = lower value. The method in brief: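 PEO1, PEO4 and PEO1/OlaR ovarian cancer cells, 600 per well, exposed 96 h at 37C to a dilution series. Viability read by CellTiter-Glo luminescence, normalized to DMSO and empty wells; activity summarized as Z-AUC.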

Sequence of Glutathione peroxidase 1 (Homo sapiens) (P07203 whole entry, looked up): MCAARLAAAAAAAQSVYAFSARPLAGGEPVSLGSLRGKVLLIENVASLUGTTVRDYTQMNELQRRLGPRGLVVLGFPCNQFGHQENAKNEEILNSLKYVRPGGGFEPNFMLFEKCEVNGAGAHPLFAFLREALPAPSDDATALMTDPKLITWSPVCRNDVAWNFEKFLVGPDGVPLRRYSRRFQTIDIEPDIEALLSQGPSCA
Sequence of Phospholipid hydroperoxide glutathione peroxidase GPX4 (Homo sapiens) (P36969 whole entry, looked up): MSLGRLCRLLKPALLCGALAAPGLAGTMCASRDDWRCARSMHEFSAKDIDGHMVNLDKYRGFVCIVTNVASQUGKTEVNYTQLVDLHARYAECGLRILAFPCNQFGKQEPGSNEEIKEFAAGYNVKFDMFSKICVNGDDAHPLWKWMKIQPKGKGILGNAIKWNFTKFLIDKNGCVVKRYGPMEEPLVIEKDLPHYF
Sequence of Retinoic acid receptor RXR-alpha (Homo sapiens) (P19793 whole entry, looked up): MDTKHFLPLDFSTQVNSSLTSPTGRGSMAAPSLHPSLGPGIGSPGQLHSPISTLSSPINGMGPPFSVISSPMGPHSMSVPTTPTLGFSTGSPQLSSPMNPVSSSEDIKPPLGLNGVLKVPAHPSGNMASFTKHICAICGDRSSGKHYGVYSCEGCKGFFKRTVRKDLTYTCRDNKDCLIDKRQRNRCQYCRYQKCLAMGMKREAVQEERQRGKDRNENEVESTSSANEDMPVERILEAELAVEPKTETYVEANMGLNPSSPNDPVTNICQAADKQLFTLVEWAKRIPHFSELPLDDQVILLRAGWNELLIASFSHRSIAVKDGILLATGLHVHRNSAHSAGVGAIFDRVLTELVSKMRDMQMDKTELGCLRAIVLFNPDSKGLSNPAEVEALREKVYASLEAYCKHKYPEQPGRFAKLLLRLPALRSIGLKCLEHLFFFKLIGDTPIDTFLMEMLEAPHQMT
Sequence of Peroxisome proliferator-activated receptor alpha (Homo sapiens) (Q07869 whole entry, looked up): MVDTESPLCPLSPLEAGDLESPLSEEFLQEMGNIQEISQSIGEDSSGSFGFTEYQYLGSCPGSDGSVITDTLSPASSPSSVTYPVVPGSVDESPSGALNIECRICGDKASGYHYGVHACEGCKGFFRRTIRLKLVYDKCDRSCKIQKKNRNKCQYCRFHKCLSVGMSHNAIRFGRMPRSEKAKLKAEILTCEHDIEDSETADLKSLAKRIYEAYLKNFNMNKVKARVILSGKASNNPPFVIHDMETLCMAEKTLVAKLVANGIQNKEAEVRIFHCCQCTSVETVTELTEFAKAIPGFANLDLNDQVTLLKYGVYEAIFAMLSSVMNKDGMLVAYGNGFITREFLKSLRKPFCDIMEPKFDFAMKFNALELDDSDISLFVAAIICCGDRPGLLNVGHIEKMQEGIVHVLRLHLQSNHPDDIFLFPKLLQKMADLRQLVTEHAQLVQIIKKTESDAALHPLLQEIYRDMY

As to `CC(=O)c1cc2cccc(OCC(O)CNC(C)C)c2o1` (configuration not stated), the Potency result in test [1] and in test [2] was “inactive” each time.

Turning to `CC(=O)OC1CCC2(C)C(=CCC3C2CCC2(C)C(c4cccnc4)=CCC32)C1` (configuration not stated), the Potency result in test [1] and in test [2] was “inactive” in each case.

Take `CCCC(=O)Nc1ncnc2c1ncn2C1O[C@@H]2COP(=O)(O)O[C@H]2[C@H]1OC(=O)CCC` (some centres not stated): the Potency entry in [1] and in [2] was “inactive” each time.

In the case of `CCCCCCCCCC(=O)OC1(c2ccc(Cl)cc2)CCN(CCCC(=O)c2ccc(F)cc2)CC1`, the Potency result in [1] and in [2] was “inactive” each time.

In the case of `O=C(O)[C@@H]1C(=CCO)O[C@@H]2CC(=O)N12`, the Potency result in [1] and in test [2] was “inactive” each time.

Take `O=C(OCCN(CCO)CCO)c1ccccc1O`: the Potency result in [1] and in [2] was “inactive” each time.

On to `CC[C@H](C)[C@@H]([C@@H](CC(=O)N1CCC[C@H]1[C@H](OC)[C@@H](C)C(=O)NCCc1ccccc1)OC)N(C)C(=O)[C@@H](NC(=O)[C@H](C(C)C)N(C)C)C(C)C`, for which the Potency result in [1] and in test [2] was “inactive” throughout.

For `NCCCC[C@@H]1NC(=O)[C@@H](Cc2c[nH]c3ccccc23)NC(=O)[C@H](c2ccccc2)NC(=O)[C@@H]2C[C@@H](OC(=O)NCCN)CN2C(=O)[C@H](Cc2ccccc2)NC(=O)[C@H](Cc2ccc(OCc3ccccc3)cc2)NC1=O` (cyclo([Hyp]([CO-Ethylenediamine])[Phg][dW]KY(Bn)F)), the Potency entry in test [1] and in test [2] was “inactive” in each case.

`c1ccc2scnc2c1`: the Potency in test [3] is > 92 µM (inactive). The activity change, negative = cytotoxicity in [4] is -2.55% (inactive); in [8] it was -4.16% (inactive); in test [9], -5.46% (inactive). In addition, the Potency result in test [5], in test [7], in test [16], in [19], in test [1] and in test [2] was “inactive” in each case. The molecule was called inactive in test [6], in [10] and in test [12]. Also, the max response was -4.98% in [11]; -9.8% in test [13]; -2.82% (inactive) in [14]; -3.74% (inactive) in test [15]; -3.11% (inactive) in [17]; 11.2% (inactive) in test [18].

On to `CN(C)CCCOc1ccc(-c2ccc3ncc4c(c3c2)n(C2CCOCC2)c(=O)n4C)cn1`, for which the Potency result in [1] and in test [2] was “inactive” each time. Further, in test [20], the Potency was 3.01 µM (active). Further, the figures for the Z-AUC in test [20] (measured here: PEO1 parental Z-AUC) and in test [20] (measured here: PEO4 Z-AUC) were -1.35 and -1.31, respectively.

Turning to `CCCCC[C@H](O)/C=C/[C@@H]1[C@@H](C/C=C/CCCC(=O)O)[C@@H](O)C[C@H]1O`, the Potency result in test [1] and in test [2] was “inactive” throughout.
